# The list is not random: actives were taken first. Their share in the collection is about 3.5%.
# Pf apPOL block: Pf-apPOL inhibitors, biochemical, fluorescence | Recombinant Pf-apPOL, molecular beacon fluorescence, 1.5 h | inhibition, % at 10 µM | 210,000 tested, 0.25% active | AID 1794808, 2022
# mHTT CaM bind: mutant huntingtin-calmodulin interaction inhibitors – biochemical, AlphaScreen, primary screen; AlphaScreen His-mHTT/GST-CaM binding, luminescence; P42858; 190,000 tested, 3.6% active; inhibition, % at 15 µM;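 note: 0% = both proteins with DMSO and 100% = one protein alone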
# Starred values were filed as active, the others as inactive; · = not tested or not shown; ! = repeats disagree. Cut-off read from the data, not from the text of the source: active = inhibition above about 50%; inactive = the rest.
SMILES,Pf apPOL block,mHTT CaM bind
CN1CCN(Cc2ccc3c(c2)Cc2ccccc2-3)CC1,1,1
O=C(CSC1CCCC1)N1CCC(c2nnc(-c3ccco3)o2)CC1,0,100*
COc1cccc(C=Nc2ccccc2I)c1O,-2,-6
COc1ccc(C2CC(C3C(=O)c4ccccc4C3=O)=NN2)cc1 (centres undefined),-1,100*
COc1cccc(C2=N/C(=C\c3cn(C(C)=O)c4ccccc34)C(=O)O2)c1,0,5
O=C(NCCc1csc(C2CCN(C(=O)C3CCCC3)CC2)n1)C1CC1,-1,0
Cc1ccc(-c2csc(Nc3ccc(O)cc3)n2)cc1C,2,86*
O=C1CN(C(=O)NCc2cccs2)c2ccccc2N1,-5,-16
COc1ccc(CNC(=O)C2CC(=O)N(CCc3c[nH]c4ccc(Cl)cc34)C2)cc1 (centres undefined),0,74*
CCCN1CCC(=O)N([C@H](COc2ccccc2)CC(C)C)CC1,-3,7
N#Cc1cc(Cc2ccc(N)c(C#N)c2)ccc1N,-38,2
Cc1ccc(-c2csc(NC(=O)c3ccc(Br)s3)n2)o1,0,13
CCOc1ccc(N2C(=O)Nc3ccc(Br)cc3C2(O)C(=O)NC(C)C)cc1 (centres undefined),-7,7
CC[C@H]1C(c2ccc(F)cc2)=NN(c2ccccc2)[C@@H]1CO,-6,-58
Cc1nc2ccccc2nc1N1CCN(S(=O)(=O)c2ccc(C(C)C)cc2)CC1,2,-30
O=C1CC(c2c[nH]c3ccccc23)C(=O)N1c1ccc(O)cc1 (centres undefined),-4,77*
Cc1ccc(NC(=O)Cn2cc(-c3ccc(F)cc3)oc2=O)cc1,-4,-5
COc1cc(/C=C(\C#N)c2nc3ccc(C)cc3[nH]2)ccc1OCC(=O)O,-2,11
Clc1ccccc1-c1nc(COc2ccc3c(c2)OCO3)no1,0,5
Cc1ccccc1C1Nc2ccc3ncccc3c2C2=C1C(=O)CCC2 (centres undefined),3,16
O=C1Nc2ccccc2C12Oc1ccccc1C1CC(c3ccc(Cl)cc3)=NN12 (centres undefined),-4,100*
O=C(CCOc1ccccc1)N(CCN1CCOCC1)c1nc2c(Cl)cccc2s1,-8,87*
O=S(=O)(Nc1cccn2cnnc12)c1cccc(C(F)(F)F)c1,0,-2
COc1cccc(-n2nc(C(=O)N3CCOCC3)c3ccccc3c2=O)c1,-2,0
C[C@@H](c1ccccc1)N1C[C@H](COCc2ccccc2)Oc2cc(N3CC[C@@H](O)C3)ccc2S1(=O)=O,-7,52*
SMILES,Pf apPOL block,mHTT CaM bind
COc1ccc(C2C=C(c3ccc(Cl)cc3)Nc3nc(CCCO)nn32)cc1OC (centres undefined),12,52*
CCn1cnc2ccc(-c3noc(-c4ccccc4)n3)cc21,-19,28
O=[N+]([O-])c1cc(CN2CCN(c3ccccc3)CC2)c(O)c2ncccc12,2,100*
Cn1ncc(N2CCCC(C(=O)Nc3ccc4c(c3)OCO4)C2)cc1=O (centres undefined),21,72*
Cc1nc(-c2ccncc2)nc2c1CCC(=O)N2Cc1ccco1,-8,22
Cc1cc(C)c2oc(=O)n(C3CCN(C(=O)COc4ccccc4)CC3)c2c1,-3,73*
N#CC1=C(N)C(C#N)(C#N)C(c2ccc(Cl)cc2Cl)C2CCCC=C12 (centres undefined),2,49
O=C(c1ccc(OCC2CCCN(C(=O)c3ccco3)C2)cc1)N1CCOCC1 (centres undefined),-3,-7
O=C(NCc1cccc(C(F)(F)F)c1)C1CCN(c2nccc3sccc23)CC1,-2,3
O=C(NC(c1cccc([N+](=O)[O-])c1)c1cc(Cl)c2cccnc2c1O)c1cccnc1 (centres undefined),-6,79*
O=C(Nc1c2c(nn1-c1ccc([N+](=O)[O-])cc1)CSC2)c1cc(Cl)ccc1Cl,-84,11
COc1ccc(C)cc1NC(=O)N1CCCC2(C1)Nc1ccccc1NC2=NC(C)(C)C (centres undefined),0,72*
O=C1NC(=Nc2ccccc2Cl)S/C1=C\c1cccc([N+](=O)[O-])c1O,6,44
O=C(O)c1ccc(Nc2nc(-c3cccnc3)cs2)cc1,-4,-4
O=C1[C@H]2CCC=C[C@H]2[C@H](c2ccccc2Br)N1Cc1ccccc1,8,46
Oc1ccc(C2Oc3ccccc3C3CC(c4cccs4)=NN32)c(O)c1 (centres undefined),9,64*
Cc1ccc(N2CCN(C(=O)c3cn4c(n3)CCCC4)CC2)cc1,0,14
COc1cccc(C2N(c3ccc(Cl)c(Cl)c3)C(=O)C3CCCN32)c1 (centres undefined),-4,99*
CN(C)c1ccc(C=NNC2=NCCN2)cc1,-3,·
CCc1cc(-c2n[nH]c(C)c2Oc2ccc(F)cc2)c(O)cc1O,8,100*
COc1ccc(Cl)cc1Nc1nc(-c2sc(N)nc2C)cs1,-9,82*
CCc1ccccc1NC(=O)CCSc1ncc(C#N)c(N)n1,-1,4
Cc1onc(-c2c(Cl)cccc2Cl)c1C(=O)Oc1ccc(CC#N)cc1,-4,·
CCc1ccc(C2CC(c3ccccc3OC)n3ncnc3N2)cc1 (centres undefined),3,1
CC1=C(C(=O)Nc2ccccc2)C(c2ccccc2)n2c(s/c(=C\c3ccco3)c2=O)=N1 (centres undefined),0,9

# Bioassay records: PubChem, University of Kansas High Throughput Screening Laboratory
